About 7,900 targets were measured; listed, in parts, are those with a hit and a random draw of the rest. About 0.6% of all pairs of compound and target were hits. Values without a mark were called inactive.
What was measured:
Assay in all cases: log2 fold change, soluble protein after heating vs DMSO (PISA); higher = thermal stabilisation; K562 cells, 10 uM, 30 min; active = over 0.2 and 3.5 SD of the protein, either way, in both replicates (recomputed)
saracatinib = compound: CN1CCN(CCOc2cc(OC3CCOCC3)c3c(Nc4c(Cl)ccc5c4OCO5)ncnc3c2)CC1 [saracatinib]
How it was run: (§1)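 K562 cells at 2×10^6 cells/mL were exposed to 10 μM compound for 30 min, then aliquots were heated for 3 min across 48°C-58°C, pooled, and extracted in PBS containing 0.5% NP-40 at 4°C. The supernatant after 21,000xg for 90 min was taken as soluble protein and measured by TMTpro 16plex LC-MS/MS with channel sums equalised. Thermal stability is reported relative to control samples, with values from duplicates. Fold changes are given on a log2 scale.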

sotrastaurin = compound: CN1CCN(c2nc(C3=C(c4c[nH]c5ccccc45)C(=O)NC3=O)c3ccccc3n2)CC1 [sotrastaurin]
How it was run: as §1

alvocidib = compound: CN1CC[C@H](c2c(O)cc(O)c3c(=O)cc(-c4ccccc4Cl)oc23)[C@H](O)C1 [alvocidib]
How it was run: as §1

Tubastatin A = compound: CN1CCc2c(c3ccccc3n2Cc2ccc(C(=O)NO)cc2)C1 [Tubastatin A]
How it was run: as §1

[1] = compound: CNC(=O)C1=CC=CC=C1NC2=NC(=NC=C2Cl)NC3=C(C=C(C=C3)N4CCOCC4)OC
How it was run: as §1

defactinib = compound: CNC(=O)c1ccc(Nc2ncc(C(F)(F)F)c(NCc3nccnc3N(C)S(C)(=O)=O)n2)cc1 [defactinib]
How it was run: as §1

rucaparib = compound: CNCc1ccc(-c2[nH]c3cc(F)cc4c3c2CCNC4=O)cc1 [rucaparib]
How it was run: as §1

[2] = compound: CNc1nc(-c2ccc3c(N)n[nH]c3c2)cc(N2C[C@@H](C(=O)NC3CCCCC3)CC[C@H]2C)n1
How it was run: as §1

encorafenib = compound: COC(=O)N[C@@H](C)CNc1nccc(-c2cn(C(C)C)nc2-c2cc(Cl)cc(NS(C)(=O)=O)c2F)n1 [encorafenib]
How it was run: as §1

[3] = compound: COC(=O)[C@H](CCSC)NC(=O)C1=C(C=C(C=C1)NC[C@H](CS)N)C2=CC=CC=C2
How it was run: as §1

UniProt Q6YHU6, sequence (Q6YHU6 whole entry, looked up): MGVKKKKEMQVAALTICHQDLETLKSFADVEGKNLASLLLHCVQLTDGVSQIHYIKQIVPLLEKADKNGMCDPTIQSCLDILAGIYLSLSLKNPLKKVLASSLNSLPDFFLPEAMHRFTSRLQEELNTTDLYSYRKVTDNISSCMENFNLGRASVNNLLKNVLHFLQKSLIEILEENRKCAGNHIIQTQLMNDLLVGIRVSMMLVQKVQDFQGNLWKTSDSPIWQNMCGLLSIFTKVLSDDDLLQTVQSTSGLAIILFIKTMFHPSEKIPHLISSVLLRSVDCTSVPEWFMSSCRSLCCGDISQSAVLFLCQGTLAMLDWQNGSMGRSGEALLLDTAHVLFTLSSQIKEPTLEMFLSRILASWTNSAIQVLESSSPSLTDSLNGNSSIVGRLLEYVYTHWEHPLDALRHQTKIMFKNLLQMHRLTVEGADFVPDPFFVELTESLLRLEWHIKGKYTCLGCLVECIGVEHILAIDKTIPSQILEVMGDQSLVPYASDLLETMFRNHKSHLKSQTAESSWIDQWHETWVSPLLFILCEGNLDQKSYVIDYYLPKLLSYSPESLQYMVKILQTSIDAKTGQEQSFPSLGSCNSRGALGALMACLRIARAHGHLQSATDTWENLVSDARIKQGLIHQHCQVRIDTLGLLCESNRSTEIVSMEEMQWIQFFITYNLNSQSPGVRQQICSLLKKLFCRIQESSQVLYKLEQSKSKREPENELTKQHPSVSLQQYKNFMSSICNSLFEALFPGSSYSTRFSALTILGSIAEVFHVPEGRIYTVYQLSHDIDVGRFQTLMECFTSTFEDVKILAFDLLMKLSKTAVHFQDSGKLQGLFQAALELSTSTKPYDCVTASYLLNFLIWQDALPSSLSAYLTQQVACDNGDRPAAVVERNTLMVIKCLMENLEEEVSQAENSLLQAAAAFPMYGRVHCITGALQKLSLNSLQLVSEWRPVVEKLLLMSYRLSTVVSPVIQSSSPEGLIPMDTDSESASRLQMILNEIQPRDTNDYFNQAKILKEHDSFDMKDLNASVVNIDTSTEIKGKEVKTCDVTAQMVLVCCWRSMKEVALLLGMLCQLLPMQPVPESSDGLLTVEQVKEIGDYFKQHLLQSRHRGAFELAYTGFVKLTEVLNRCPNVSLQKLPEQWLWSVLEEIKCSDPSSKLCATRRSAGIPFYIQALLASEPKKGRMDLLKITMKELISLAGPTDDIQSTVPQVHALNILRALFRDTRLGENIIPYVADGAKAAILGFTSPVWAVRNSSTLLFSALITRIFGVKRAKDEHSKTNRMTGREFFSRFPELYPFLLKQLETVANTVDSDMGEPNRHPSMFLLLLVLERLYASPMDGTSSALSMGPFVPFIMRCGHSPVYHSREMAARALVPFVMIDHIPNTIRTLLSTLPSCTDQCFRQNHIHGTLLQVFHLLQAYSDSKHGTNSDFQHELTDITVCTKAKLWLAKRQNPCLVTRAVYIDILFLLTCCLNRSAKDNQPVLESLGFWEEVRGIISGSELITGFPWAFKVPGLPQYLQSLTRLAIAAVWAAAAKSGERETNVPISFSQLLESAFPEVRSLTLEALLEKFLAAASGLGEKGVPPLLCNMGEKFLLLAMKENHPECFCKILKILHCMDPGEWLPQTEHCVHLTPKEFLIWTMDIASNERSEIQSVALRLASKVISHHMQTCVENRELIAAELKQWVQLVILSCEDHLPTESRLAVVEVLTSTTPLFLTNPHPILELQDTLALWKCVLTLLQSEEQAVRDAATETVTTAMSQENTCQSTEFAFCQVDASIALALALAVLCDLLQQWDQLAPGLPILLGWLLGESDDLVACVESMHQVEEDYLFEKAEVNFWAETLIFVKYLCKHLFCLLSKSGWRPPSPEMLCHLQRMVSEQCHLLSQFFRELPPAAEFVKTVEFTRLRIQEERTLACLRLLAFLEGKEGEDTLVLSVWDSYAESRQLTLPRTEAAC
UniProt Q5M775, sequence (Q5M775 whole entry, looked up): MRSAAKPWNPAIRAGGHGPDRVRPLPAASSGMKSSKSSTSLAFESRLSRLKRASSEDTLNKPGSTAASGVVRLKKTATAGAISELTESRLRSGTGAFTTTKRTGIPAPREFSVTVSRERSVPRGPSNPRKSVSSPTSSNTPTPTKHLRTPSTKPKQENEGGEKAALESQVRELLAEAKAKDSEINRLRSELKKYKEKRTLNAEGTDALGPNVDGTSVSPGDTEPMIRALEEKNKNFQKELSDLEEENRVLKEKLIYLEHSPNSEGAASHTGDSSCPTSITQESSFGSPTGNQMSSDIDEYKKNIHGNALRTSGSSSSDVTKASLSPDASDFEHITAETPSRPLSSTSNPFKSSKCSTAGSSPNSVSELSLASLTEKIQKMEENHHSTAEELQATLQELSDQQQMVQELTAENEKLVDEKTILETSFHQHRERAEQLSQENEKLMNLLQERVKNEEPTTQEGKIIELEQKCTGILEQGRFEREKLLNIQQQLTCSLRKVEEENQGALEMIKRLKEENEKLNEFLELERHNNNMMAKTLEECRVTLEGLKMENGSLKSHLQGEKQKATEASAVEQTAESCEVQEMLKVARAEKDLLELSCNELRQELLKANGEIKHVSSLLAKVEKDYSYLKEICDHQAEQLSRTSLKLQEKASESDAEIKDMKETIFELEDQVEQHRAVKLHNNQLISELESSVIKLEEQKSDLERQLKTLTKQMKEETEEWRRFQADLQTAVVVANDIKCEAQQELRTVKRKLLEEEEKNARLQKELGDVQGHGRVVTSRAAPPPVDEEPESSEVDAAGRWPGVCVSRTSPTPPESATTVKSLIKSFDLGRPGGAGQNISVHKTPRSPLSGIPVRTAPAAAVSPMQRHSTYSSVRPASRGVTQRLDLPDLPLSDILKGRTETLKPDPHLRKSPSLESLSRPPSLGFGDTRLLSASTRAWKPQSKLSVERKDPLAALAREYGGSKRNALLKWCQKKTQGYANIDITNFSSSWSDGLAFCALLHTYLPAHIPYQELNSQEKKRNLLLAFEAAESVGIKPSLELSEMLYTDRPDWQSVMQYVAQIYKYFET
UniProt Q9UH99, sequence (Q9UH99 whole entry, looked up): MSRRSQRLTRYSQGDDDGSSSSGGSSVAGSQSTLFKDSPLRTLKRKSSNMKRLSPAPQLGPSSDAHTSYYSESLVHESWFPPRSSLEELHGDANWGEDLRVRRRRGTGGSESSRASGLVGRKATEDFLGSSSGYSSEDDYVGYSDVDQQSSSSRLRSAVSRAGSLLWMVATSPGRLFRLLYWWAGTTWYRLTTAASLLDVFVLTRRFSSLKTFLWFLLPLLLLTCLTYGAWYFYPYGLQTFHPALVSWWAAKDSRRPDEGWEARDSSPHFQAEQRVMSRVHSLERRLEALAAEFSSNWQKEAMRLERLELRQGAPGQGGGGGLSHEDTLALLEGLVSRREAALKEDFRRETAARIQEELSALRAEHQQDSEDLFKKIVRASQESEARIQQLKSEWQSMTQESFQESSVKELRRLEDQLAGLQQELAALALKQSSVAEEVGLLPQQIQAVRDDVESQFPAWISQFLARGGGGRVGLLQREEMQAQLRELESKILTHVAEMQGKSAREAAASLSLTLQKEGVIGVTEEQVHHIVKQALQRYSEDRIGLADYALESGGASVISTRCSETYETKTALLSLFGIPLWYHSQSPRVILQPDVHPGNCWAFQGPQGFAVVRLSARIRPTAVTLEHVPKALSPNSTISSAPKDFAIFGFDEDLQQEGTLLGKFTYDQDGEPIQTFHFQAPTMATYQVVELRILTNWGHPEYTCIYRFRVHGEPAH
UniProt P51692, sequence (P51692 whole entry, looked up): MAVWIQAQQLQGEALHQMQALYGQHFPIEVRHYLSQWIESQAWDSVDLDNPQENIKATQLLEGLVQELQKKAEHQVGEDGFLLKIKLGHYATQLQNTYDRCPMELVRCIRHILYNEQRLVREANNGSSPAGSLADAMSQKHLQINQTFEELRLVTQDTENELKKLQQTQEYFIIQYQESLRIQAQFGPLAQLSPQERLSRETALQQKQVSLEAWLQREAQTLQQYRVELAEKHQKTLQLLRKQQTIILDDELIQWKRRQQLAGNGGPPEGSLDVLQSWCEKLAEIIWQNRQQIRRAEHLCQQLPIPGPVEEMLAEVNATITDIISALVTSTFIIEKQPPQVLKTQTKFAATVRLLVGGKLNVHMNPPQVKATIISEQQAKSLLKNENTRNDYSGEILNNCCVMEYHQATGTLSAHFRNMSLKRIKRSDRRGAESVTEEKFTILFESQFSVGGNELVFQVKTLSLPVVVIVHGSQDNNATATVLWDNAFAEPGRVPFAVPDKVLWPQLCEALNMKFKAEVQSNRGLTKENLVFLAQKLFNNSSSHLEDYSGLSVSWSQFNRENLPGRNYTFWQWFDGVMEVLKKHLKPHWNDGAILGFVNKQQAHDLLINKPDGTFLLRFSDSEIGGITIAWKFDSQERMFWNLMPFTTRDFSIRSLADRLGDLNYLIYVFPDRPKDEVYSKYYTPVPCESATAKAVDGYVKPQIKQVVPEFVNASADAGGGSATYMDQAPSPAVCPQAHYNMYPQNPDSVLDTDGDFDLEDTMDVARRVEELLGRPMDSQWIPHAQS
UniProt O00506, sequence (O00506 whole entry, looked up): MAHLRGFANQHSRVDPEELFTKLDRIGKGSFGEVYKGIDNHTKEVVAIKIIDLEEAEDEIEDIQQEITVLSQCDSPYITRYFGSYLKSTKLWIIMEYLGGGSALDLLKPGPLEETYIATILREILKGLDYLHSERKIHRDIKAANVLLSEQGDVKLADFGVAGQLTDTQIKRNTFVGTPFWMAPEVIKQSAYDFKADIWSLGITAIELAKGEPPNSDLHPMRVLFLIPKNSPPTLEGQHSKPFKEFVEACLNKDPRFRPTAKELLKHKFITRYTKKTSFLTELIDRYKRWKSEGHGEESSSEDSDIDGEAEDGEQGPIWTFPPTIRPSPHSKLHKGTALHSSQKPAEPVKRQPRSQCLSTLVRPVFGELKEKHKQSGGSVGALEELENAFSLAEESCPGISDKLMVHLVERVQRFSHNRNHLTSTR
UniProt Q8N5G0, sequence (Q8N5G0 whole entry, looked up): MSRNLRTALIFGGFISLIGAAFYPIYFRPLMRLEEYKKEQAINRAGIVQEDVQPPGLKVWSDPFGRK

Target	log2 fold change (saracatinib)	log2 fold change (sotrastaurin)	log2 fold change (alvocidib)	log2 fold change (Tubastatin A)	log2 fold change [1]	log2 fold change (defactinib)	log2 fold change (rucaparib)	log2 fold change [2]	log2 fold change (encorafenib)	log2 fold change [3]
SLC38A9 (UniProt Q8NBW4)	0.053	-0.184	-0.024	-0.05	0.025	-0.038	-0.048	-0.073	-0.001	0.001
TIPRL (UniProt O75663)	-0.028	-0.056	-0.119	0	0.009	-0.049	0.013	-0.001	0.035	-0.014
THADA (UniProt Q6YHU6)	0	-0.104	-0.095	0.073	-0.036	-0.079	-0.017	0.047	0.09	-0.014
SUN2 (UniProt Q9UH99)	-0.029	-0.09	0.015	0.053	-0.068	-0.05	0.03	-0.066	0.067	0.023
TBC1D23 (UniProt Q9NUY8)	-0.023	-0.073	-0.053	0.043	-0.027	-0.109	-0.038	-0.074	0.079	-0.047
SUCLG1 (UniProt P53597)	0.042	0.019	-0.028	-0.005	0.015	-0.057	0.016	-0.006	-0.001	0.016
SRRM2 (UniProt Q9UQ35)	-0.026	-0.048	-0.412 (active)	0.093	-0.264	-0.298	0.013	-0.009	-0.013	0.047
TM9SF4 (UniProt Q92544)	-0.028	0.017	-0.008	-0.015	0.013	0.037	0.043	-0.046	0.039	-0.03
SLIRP (UniProt Q9GZT3)	-0.068	-0.141	-0.143	0.019	-0.045	-0.005	0.148	-0.185	-0.094	0.096
STK25 (UniProt O00506)	-0.045	0.088	0.028	-0.007	-0.078	-0.041	0.011	-0.012	0.039	0.051
STAT5B (UniProt P51692)	-0.231	-0.083	-0.023	0.045	-0.053	-0.33	0.105	0.138	0.073	-0.052
TCERG1 (UniProt O14776)	-0.051	-0.086	-0.18	0.11	-0.011	-0.288	-0.003	0.08	0.063	-0.105
SLC25A38 (UniProt Q96DW6)	0.076	-0.027	-0.117	-0.035	-0.015	0.046	-0.002	0.026	0.016	-0.057
SNRNP40 (UniProt Q96DI7)	0.068	-0.01	0.143	-0.092	0.045	0.128	0.012	-0.03	0.039	-0.034
SRSF7 (UniProt Q16629)	-0.014	0.12	0.291	0.006	-0.226	0.168	0.3	-0.04	0.038	0.042
STARD9 (UniProt Q9P2P6)	0.051	-0.316	-0.337	0.122	-0.344	0.144	-0.005	0.103	0.048	-0.03
TACC2 (UniProt O95359)	-0.003	0.115	-0.084	-0.041	0.075	-0.091	-0.045	-0.105	-0.013	0.039
TFR2 (UniProt Q9UP52)	0.007	-0.031	0.029	-0.053	0.006	0.029	0.029	-0.129	-0.015	0.009
TAOK1 (UniProt Q7L7X3)	0.002	-0.013	-0.077	0.032	-0.002	-0.142	0.032	0.053	-0.061	-0.018
SMAP (UniProt O00193)	-0.035	0.016	-0.015	0.016	-0.069	-0.001	-0.064	0.009	-0.054	0.013
SMPD4 isoform 4 (UniProt Q9NXE4)	0.154	-0.082	-0.174	0.007	-0.041	-0.056	0.043	-0.071	-0.081	0
STAT5A (UniProt P42229)	-0.093	-0.14	-0.151	0.088	-0.001	-0.273	0.006	0.054	0.088	-0.059
TMBIM1 (UniProt Q969X1)	-0.147	0.012	0.207	0.002	-0.042	0.043	-0.009	-0.097	-0.223	0.051
SMIM20 isoform 2 (UniProt Q8N5G0)	0	0.056	-0.024	-0.013	0.018	-0.138	-0.088	-0.094	-0.055	-0.143
SNW1 (UniProt Q13573)	0.01	0.003	0.128	-0.033	0.038	0.131	0.042	-0.082	-0.005	-0.005
TGFBI (UniProt Q15582)	0.017	0.171	0.054	-0.005	-0.014	-0.037	-0.06	-0.113	0.006	0.098
SPECC1 (UniProt Q5M775)	-0.171	0.093	0.06	-0.024	-0.069	0	0.091	-0.104	-0.015	-0.062
